# In PubChem BioAssay:
# Where “and” joins values, the source holds several entries; their conditions need not be identical. Equal entries are not always repeated. Calls of active or inactive are those of the source.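 The calls were made as follows, unless noted: active = mean z-score across replicates of 1.96 or higher in either the MELAS or the Rieske mutant cell line; inactive = the rest.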
# Legend:
# [1] = polyglutamine-triggered caspase-3 activation inhibitors, cell-based (AID 1583); settings: polyglutamine-induced caspase-3 activation, cell assay; stronger effect = higher value;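 tested at 10 µM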
# [2] = hESC survival regulators, cell-based (AID 493140; call rule not given here;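 also: cells exposed to compounds for four days before counting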); settings: human embryonic stem cell survival screen; stronger effect = higher value
# [3] = stimulators of insulin release from INS-1E, primary screen, cell-based, 5 mM glucose, NPC library (AID 1117329;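 active = compound raises insulin release from rat beta cells at 5 mM glucose, no numeric limit stated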); settings: rat INS-1E insulin secretion, at 10 µM, stronger effect = higher value
# [4] = growth inhibition of GSK3B-pretreated HCT116 cells – cell-based, CellTiter-Glo, 0.2 to 20 µM (AID 1117336;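 active = compounds lowering colon cancer cell viability after pretreatment blocking the GSK3B kinase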); settings: HCT116 viability after GSK3B inhibitor, at 20 µM, stronger effect = higher value
# [5] = inhibition of endothelial tube formation, primary screen, imaging, VEGF stimulated, CD31 staining, tube area, NPC library (AID 1117340;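 active = compound that reduces growth-factor-driven endothelial tube area in a mixed cell culture, no cutoff stated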); settings: VEGF-stimulated ADSC/ECFC co-culture, at 10 µM, stronger effect = higher value
# [6] = glucagon-like peptide 1 release enhancers, primary assay, NCI-H716 cell line, NPC library (AID 1117341;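 active = compound raises GLP1 secretion from the human gut endocrine cells, with no numeric limit stated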); settings: NCI-H716 cells, at 10 µM, stronger effect = higher value
# [7] = HCT116 colon cancer cell growth inhibition, primary screen, CellTiter-Glo luminescence, NPC library (AID 1117342;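 active = compounds that lower survival of HCT116 colon cancer cells in the luminescence readout, no numeric limit stated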); settings: at 20 µM (top of the series)
# [8] = CellTiter-Glo luminescent readout of SW480 viability loss, NPC library primary (AID 1117343;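 active = compounds that lower viability of the colon cancer cells in the luminescence readout, with no numeric limit stated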); settings: CellTiter-Glo luminescence; at 20 µM (top of the series) unless noted
# [9] = decreased DLD-1 cellular survival, CellTiter-Glo luminescent readout, NPC compound collection, primary HTS (AID 1117346;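 active = compounds that lower survival of DLD-1 colon cancer cells in the luminescence readout, no cutoff given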); settings: DLD-1 viability, CellTiter-Glo luminescence; at 20 µM (top of the series)
# [10] = target: 6-phosphogluconate dehydrogenase, decarboxylating (Homo sapiens) (UniProt P52209); test: 6PGD enzyme inhibitors, primary screen, biochemical, human, recombinant enzyme, NADPH absorbance (AID 1159550;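 active = at least 20% inhibition of 6-phosphogluconate dehydrogenase activity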); settings: recombinant 6PGD, NADPH absorbance 341 nm; at 10 µM; stronger effect = higher value
# [11] = modulation of C. elegans fzo-1 (AID 1259413; call rule not given here;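 also: fzo-1 mutant C. elegans worms in liquid wells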); settings: C. elegans fzo-1 modulator screen, mean read-out; stronger effect = higher value
# [12] = differential killing of epithelial or mesenchymal cells, primary screen, imaging, PC-3E GFP, TEM4-18 mCherry, co-culture (AID 1345086;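 active = compounds killing one labelled cell type while sparing the other, by normalised counts and ratio limits, not self-fluorescent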;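 as to all read-outs here: cells exposed to compound for 72 h before imaging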;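 as to red/green cell ratio (normalised): normalised mesenchymal count divided by normalised epithelial count so high means epithelial killing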); settings: imaging cell counts, at 1 µM; for red/green cell ratio (normalised): actives lie on both sides, counts scaled to control wells, 1 = unselective
# [13] = sensitizers of A549 cells to miR-34 induction, primary screen, imaging, A549 dox-inducible miR-34, nuclei and caspase counts (AID 1347080;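 active = compounds whose cell count with miR-34 switched on is under 0.7 times the count with it off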); settings: A549 miR-34 inducible, Hoechst nuclei count, 48 h
# [14] = survival rescue of mitochondrial mutant cells in low glucose, primary screen, MELAS cybrids, Rieske KO mouse fibroblasts, CellTiter-Glo (AID 1508586);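 also: z relative to plate mean and SD of compound and empty wells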
# [15] = target: NAD(+) hydrolase SARM1 (Homo sapiens) (UniProt Q6SZW1); test: SARM1 TIR NADase inhibitors, cell lysate, NAD-Glo luminescence (AID 1508614;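 active = compound whose remaining NAD level is above about 45 nM, limit read from the data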;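 also: higher remaining NAD means stronger inhibition of SARM1 NADase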); settings: SAM-TIR HEK293T lysate NADase, at 1 µM, stronger effect = higher value
# [16] = target: Mitogen-activated protein kinase 7 (Homo sapiens) (UniProt Q13164); test: ERK5 transactivation activators in reporter cells, primary screen, cell-based, HTS (AID 1508626;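 active = luciferase signal above three times the same-plate solvent-only control wells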;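 also: luciferase driven by Gal4-ERK5 fusion binding five Gal4 sites before minimal TATA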); settings: HeLa Gal4-ERK5 transactivation, 18 h, at 5 µM, stronger effect = higher value
# [17] = liver-stage malaria parasite growth inhibition, primary screen, cell-based, HepG2, luciferase luminescence, HepG2 viability (AID 624349; in the data active = parasite load remaining mostly below about 12%, no sharp cut-off; inactive = mostly above about 10%;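 also: 100% = mean of DMSO negative control wells on the same plate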); settings: P. berghei liver stage in HepG2, luciferase luminescence, concentration not given here; parasite load remaining: stronger effect = lower value; viability: measured here: HepG2 viability without parasites
# [18] = stimulators of nuclear beta-catenin in C2C12, primary screen, imaging, WNT3A-conditioned medium, mouse C2C12, NPC library (AID 1117326; in the data active = nuclear beta-catenin stimulation mostly above about 4.2%, no sharp cut-off; inactive = mostly below about 10%); settings: stronger effect = higher value
# [19] = viability rescue of complex I mutant cybrids, primary screen, cell-based, galactose medium, ATP luminescence (AID 1645843;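 active = z-score of at least 1.8 in each of two replicates, scored against plate mean and spread of sample wells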;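 also: positive z means more ATP and so rescue of galactose-driven cybrid death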); settings: complex I mutant cybrid cells, 72 h, stronger effect = higher value
# [20] = measured here: epithelial PC-3E GFP cell survival
# [21] = measured here: mesenchymal TEM4-18 mCherry cell survival
# [22] = MELAS cybrid survival, CellTiter-Glo 48 h, stronger effect = higher value
# [23] = Rieske KO mouse fibroblast survival, CellTiter-Glo 72 h
# Mitogen-activated protein kinase 7 (Homo sapiens), sequence (Q13164 whole entry, looked up, the tested form may be a part): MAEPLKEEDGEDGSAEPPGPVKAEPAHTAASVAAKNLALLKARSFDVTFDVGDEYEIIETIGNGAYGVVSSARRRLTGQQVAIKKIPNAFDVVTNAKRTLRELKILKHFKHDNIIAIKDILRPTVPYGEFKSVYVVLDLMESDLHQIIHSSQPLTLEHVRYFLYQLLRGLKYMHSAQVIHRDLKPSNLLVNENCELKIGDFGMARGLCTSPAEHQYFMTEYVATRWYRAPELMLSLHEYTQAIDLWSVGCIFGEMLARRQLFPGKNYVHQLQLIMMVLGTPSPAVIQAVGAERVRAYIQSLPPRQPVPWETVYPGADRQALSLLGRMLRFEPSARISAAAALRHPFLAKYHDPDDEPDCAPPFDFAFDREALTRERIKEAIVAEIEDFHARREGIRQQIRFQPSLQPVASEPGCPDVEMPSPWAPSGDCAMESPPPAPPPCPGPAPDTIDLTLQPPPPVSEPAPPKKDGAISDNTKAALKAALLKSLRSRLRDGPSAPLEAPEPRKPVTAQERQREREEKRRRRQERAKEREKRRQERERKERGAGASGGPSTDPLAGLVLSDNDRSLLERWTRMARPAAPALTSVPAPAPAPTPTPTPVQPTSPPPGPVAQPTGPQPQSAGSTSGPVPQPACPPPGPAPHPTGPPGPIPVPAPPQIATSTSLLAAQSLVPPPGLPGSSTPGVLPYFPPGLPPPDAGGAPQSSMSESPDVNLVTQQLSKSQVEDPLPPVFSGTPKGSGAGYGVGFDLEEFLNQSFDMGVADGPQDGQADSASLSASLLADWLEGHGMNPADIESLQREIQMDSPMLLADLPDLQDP
# 6-phosphogluconate dehydrogenase, decarboxylating (Homo sapiens), sequence (P52209 whole entry, looked up): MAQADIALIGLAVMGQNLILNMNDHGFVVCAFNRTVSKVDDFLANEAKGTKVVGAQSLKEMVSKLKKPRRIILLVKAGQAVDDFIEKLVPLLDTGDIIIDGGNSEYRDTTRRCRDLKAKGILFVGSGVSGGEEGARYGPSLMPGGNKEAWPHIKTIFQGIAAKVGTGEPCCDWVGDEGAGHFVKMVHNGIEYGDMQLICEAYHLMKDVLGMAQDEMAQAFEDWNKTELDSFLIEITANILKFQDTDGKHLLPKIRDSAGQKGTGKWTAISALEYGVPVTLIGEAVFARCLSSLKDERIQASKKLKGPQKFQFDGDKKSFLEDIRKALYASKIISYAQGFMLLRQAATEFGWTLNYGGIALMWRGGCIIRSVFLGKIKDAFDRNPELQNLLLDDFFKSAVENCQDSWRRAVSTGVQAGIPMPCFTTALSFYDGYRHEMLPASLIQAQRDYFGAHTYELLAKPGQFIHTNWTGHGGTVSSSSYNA
# NAD(+) hydrolase SARM1 (Homo sapiens), sequence (Q6SZW1 whole entry, looked up, the tested form may be a part): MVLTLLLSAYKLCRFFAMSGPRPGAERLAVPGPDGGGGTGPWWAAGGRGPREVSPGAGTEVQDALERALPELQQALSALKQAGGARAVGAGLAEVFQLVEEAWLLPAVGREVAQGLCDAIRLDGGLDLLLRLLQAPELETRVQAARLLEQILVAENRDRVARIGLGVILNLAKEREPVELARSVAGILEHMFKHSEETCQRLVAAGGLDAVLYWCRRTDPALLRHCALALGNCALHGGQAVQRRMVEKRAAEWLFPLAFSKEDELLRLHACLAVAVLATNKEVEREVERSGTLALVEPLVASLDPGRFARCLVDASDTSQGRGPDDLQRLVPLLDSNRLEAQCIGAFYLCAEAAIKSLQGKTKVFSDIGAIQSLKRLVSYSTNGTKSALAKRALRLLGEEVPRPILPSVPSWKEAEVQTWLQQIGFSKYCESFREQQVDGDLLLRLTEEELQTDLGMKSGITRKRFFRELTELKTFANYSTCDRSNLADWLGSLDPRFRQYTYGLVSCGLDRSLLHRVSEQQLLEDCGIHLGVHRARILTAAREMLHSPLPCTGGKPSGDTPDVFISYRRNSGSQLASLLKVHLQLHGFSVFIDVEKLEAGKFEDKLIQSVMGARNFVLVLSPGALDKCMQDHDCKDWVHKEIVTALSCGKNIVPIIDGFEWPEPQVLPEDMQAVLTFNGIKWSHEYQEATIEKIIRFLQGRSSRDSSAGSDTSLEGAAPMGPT
smiles,measurement,setting,value
O=C1CN(/N=C/c2ccc([N+](=O)[O-])o2)C(=O)N1,inhibition,[1],27%
same,survival,[2],10.8 (inactive)
same,insulin secretion stimulation,[3],-2.7% (inactive)
same,viability decrease,[4],26.8% (inactive)
same,tube area decrease,[5],-36% (inactive)
same,GLP1 secretion stimulation,[6],-0.3% (inactive)
same,inhibition of viability,[7],18.2% (inactive)
same,viability decrease (inhibition),[8],46.4% (active)
same,viability decrease (inhibition),[9],8.55% (inactive)
same,inhibition,[10],-10.5% (inactive)
same,mean signal,[11],245 (inactive)
same,red/green cell ratio (normalised),[12],0.97 (inactive)
same,normalised cell number,[12]; [20],1.08
same,normalised cell number,[12]; [21],1.05
same,fold change,"[13]; stronger effect = lower value, cell number ratio, induced over uninduced",0.928 (inactive) and 0.958 (inactive)
same,fold change,[13]; measured here: relative caspase fold change +Dox/-Dox,1.23 and 1.67
same,cell count,"[13]; measured here: total cells with miR-34 induction, stronger effect = lower value",8440 and 12500
same,cell count,[13]; measured here: total cells without miR-34 induction,9100 and 13100
same,z-score,[14]; [22],-2.68 (inactive)
same,z-score,[14]; [23],-2.1
same,remaining NAD,[15],10 nM (inactive)
same,luciferase signal,[16],40 AU (inactive)
O=C(CCCN1CCC(O)(c2ccc(Cl)cc2)CC1)c1ccc(F)cc1,inhibition,[1],-12.1%
same,survival,[2],6.08 (inactive)
same,insulin secretion stimulation,[3],10.8% (inactive)
same,viability decrease,[4],75.7% (active)
same,tube area decrease,[5],-3.9% (inactive)
same,GLP1 secretion stimulation,[6],7.5% (inactive)
same,inhibition of viability,[7],63.5% (active)
same,viability decrease (inhibition),[8],66.8% (active)
same,viability decrease (inhibition),[9],35.5% (inactive)
same,inhibition,[10],-6.6% (inactive)
same,mean signal,[11],271 (inactive)
same,red/green cell ratio (normalised),[12],0.92 (inactive)
same,normalised cell number,[12]; [20],0.87
same,normalised cell number,[12]; [21],0.8
same,z-score,[14]; [22],-0.322 (inactive) and 0.952 (inactive) and 0.0534 (inactive)
same,z-score,[14]; [23],-0.84 and 0.343 and 0.587
same,remaining NAD,[15],10 nM (inactive)
same,luciferase signal,[16],40 AU (inactive)
NC(=O)c1cccnc1,parasite load remaining,[17],64% (inactive) and 68.4% (inactive) and 18% (inactive)
same,viability,[17],200% and 89.4% and 114%
same,nuclear beta-catenin stimulation,[18]; at 10 µM,0.1% (inactive)
same,nuclear beta-catenin stimulation,"[18]; stimulation, at 2 µM",7.7%
same,viability decrease,[4],7% (inactive)
same,tube area decrease,[5],-7.9% (inactive)
same,inhibition of viability,[7],11.2% (inactive)
same,viability decrease (inhibition),[8],1.3% (inactive)
same,viability decrease (inhibition),[9],4.3% (inactive)
same,mean signal,[11],256 (inactive)
same,red/green cell ratio (normalised),[12],1.14 (inactive)
same,normalised cell number,[12]; [20],1.05
same,normalised cell number,[12]; [21],1.2
same,z-score,[14]; [22],-0.258 (inactive) and -0.151 (inactive) and -0.172 (inactive)
same,z-score,[14]; [23],0.704 and -0.543 and -0.673
same,luciferase signal,[16],32 AU (inactive)
same,z-score,[19],0.75 (inactive) and 0.635 (inactive)
CC(C)NCC(O)COc1cccc2[nH]ccc12 (stereo not given),inhibition,[1],-39.9%
same,survival,[2],5.75 (inactive)
same,insulin secretion stimulation,[3],0.3% (inactive)
same,viability decrease,[4],17.5% (inactive)
same,tube area decrease,[5],0% (inactive)
same,GLP1 secretion stimulation,[6],1.4% (inactive)
same,inhibition of viability,[7],-13.4% (inactive)
same,viability decrease (inhibition),[8],-0.7% (inactive)
same,viability decrease (inhibition),[9],-7.1% (inactive)
same,inhibition,[10],11.4% (inactive)
same,mean signal,[11],248 (inactive)
same,red/green cell ratio (normalised),[12],1.41 (inactive)
same,normalised cell number,[12]; [20],0.83
same,normalised cell number,[12]; [21],1.17
same,z-score,[14]; [22],-0.583 (inactive) and -0.452 (inactive)
same,z-score,[14]; [23],-0.0517 and -0.221
same,remaining NAD,[15],10 nM (inactive)
same,luciferase signal,[16],84 AU (inactive)
